# In article PMC11062922 (Nature Chemical Biology, 2023):
# Where two headings read alike, the source gives them in different places.
# What was measured:
# Parameters in all cases: species or system human, MV4-11 + K-562 + COLO205 + SK-N-BE2 + OVCAR-8
# [1] = system: EGFR; settings: read-out: apparent Kd, compound concentrations: 100 nM and 1000 nM (sheet 'Samples'), n = 1
# [2] = system: RET; settings: read-out: apparent Kd, compound concentrations: 100 nM and 1000 nM (sheet 'Samples'), n = 1
# [3] = system: RIPK2; settings: read-out: apparent Kd, n = 1
# [4] = system: EIF2AK1; settings: read-out: apparent Kd; compound concentrations:100 nM and 1000 nM (sheet 'Samples'); n = 1
# [5] = system: GAK; settings: read-out: apparent Kd, n = 1
# [6] = system: MAPK11; settings: read-out: apparent Kd; compound concentrations:100 nM and 1000 nM (sheet 'Samples'); n = 1
# [7] = system: MAPK14; settings: read-out: apparent Kd, n = 1
# [8] = system: MAPK8; settings: read-out: apparent Kd; compound concentrations:100 nM and 1000 nM (sheet 'Samples'); n = 1
# [9] = system: MAPK9; settings: read-out: apparent Kd; compound concentrations:100 nM and 1000 nM (sheet 'Samples'); n = 1
# [10] = system: MAPKAPK2; settings: read-out: apparent Kd, n = 1
# [11] = system: PIP4K2C; settings: read-out: apparent Kd; compound concentrations:100 nM and 1000 nM (sheet 'Samples'); n = 1
# [12] = system: SIK2; settings: read-out: apparent Kd; compound concentrations:100 nM and 1000 nM (sheet 'Samples'); n = 1
# [13] = system: SIK3; settings: read-out: apparent Kd; compound concentrations:100 nM and 1000 nM (sheet 'Samples'); n = 1
# [14] = system: TAOK2; settings: read-out: apparent Kd; compound concentrations:100 nM and 1000 nM (sheet 'Samples'); n = 1
# [15] = system: EPHA1; settings: read-out: apparent Kd, compound concentrations: 100 nM and 1000 nM (sheet 'Samples'), n = 1
# [16] = system: EPHA2; settings: read-out: apparent Kd, compound concentrations: 100 nM and 1000 nM (sheet 'Samples'), n = 1
# [17] = system: EPHA4; settings: read-out: apparent Kd, compound concentrations: 100 nM and 1000 nM (sheet 'Samples'), n = 1
# [18] = system: EPHA5; settings: read-out: apparent Kd, compound concentrations: 100 nM and 1000 nM (sheet 'Samples'), n = 1
# [19] = system: EPHB2; settings: read-out: apparent Kd, compound concentrations: 100 nM and 1000 nM (sheet 'Samples'), n = 1
# [20] = system: EPHB4; settings: read-out: apparent Kd, compound concentrations: 100 nM and 1000 nM (sheet 'Samples'), n = 1
# [21] = system: HSP90B1; settings: read-out: apparent Kd; compound concentrations: 100 nM and 1000 nM (sheet 'Samples'), CATDS: 5.9403199864953501E-2; n = 1
# [22] = system: MAP4K4; settings: read-out: apparent Kd; compound concentrations: 100 nM and 1000 nM (sheet 'Samples'), CATDS: 6.0397447549850998E-2; n = 1
# [23] = system: RIPK3; settings: read-out: apparent Kd, compound concentrations: 100 nM and 1000 nM (sheet 'Samples'), n = 1
# [24] = system: TGFBR2; settings: read-out: apparent Kd; compound concentrations: 100 nM and 1000 nM (sheet 'Samples'), CATDS: 9.6643303505933295E-2; n = 1
# [25] = system: TNIK; settings: read-out: apparent Kd; compound concentrations: 100 nM and 1000 nM (sheet 'Samples'), CATDS: 7.16657274929937E-2; n = 1
# [26] = system: EPHA7; settings: read-out: apparent Kd; compound concentrations: 100 nM and 1000 nM (sheet 'Samples'), CATDS: 5.7157289588894301E-2; n = 1
# [27] = system: FLT4; settings: read-out: apparent Kd; compound concentrations: 100 nM and 1000 nM (sheet 'Samples'), CATDS: 5.9092612801250499E-2; n = 1
# [28] = system: NNT; settings: read-out: apparent Kd; compound concentrations: 100 nM and 1000 nM (sheet 'Samples'), CATDS: 5.7006998713096203E-2; n = 1
# [29] = system: PIK3CD; settings: read-out: apparent Kd, compound concentrations: 100 nM and 1000 nM (sheet 'Samples'), n = 1
# [30] = system: PIK3CA; settings: read-out: apparent Kd; compound concentrations: 100 nM and 1000 nM (sheet 'Samples'), CATDS: 0.12114887477335; n = 1
# [31] = system: PIK3CG; settings: read-out: apparent Kd; compound concentrations: 100 nM and 1000 nM (sheet 'Samples'), CATDS: 8.4802846120227496E-2; n = 1
# [32] = compound concentrations:100 nM and 1000 nM (sheet 'Samples')
smiles,measurement,setting,value
COc1cc2ncnc(Nc3ccc(C)c(O)c3)c2cc1OC.Cl [GW410563A],potency estimated from few doses,[1]; CATDS: 0.29565759118255602,439 nM
same,potency estimated from few doses,[2]; CATDS: 0.33989373739411199,326 nM
same,potency estimated from few doses,"[3]; compound concentrations: 100 nM and 1000 nM (sheet 'Samples'), CATDS: 0.37374612171419203",272 nM
Cn1c(=O)c(-c2ccccc2Cl)cc2cnc(NC3CCOCC3)nc21 [RO3303470-000],potency estimated from few doses,[4],1090 nM
same,potency estimated from few doses,[5]; [32],695 nM
same,potency estimated from few doses,[6],20.2 nM
same,potency estimated from few doses,[7]; [32],24 nM
same,potency estimated from few doses,[8],318 nM
same,potency estimated from few doses,[9],202 nM
same,potency estimated from few doses,[10]; [32],12.5 nM
same,potency estimated from few doses,[11],1140 nM
same,potency estimated from few doses,[3]; [32],503 nM
same,potency estimated from few doses,[12],1330 nM
same,potency estimated from few doses,[13],604 nM
same,potency estimated from few doses,[14],1880 nM
Nc1ncc(-c2cccc(S(N)(=O)=O)c2)c2scc(-c3ccc(F)c(Cl)c3)c12 [GW856804X],potency estimated from few doses,[15]; CATDS: 0.132169396234084,306 nM
same,potency estimated from few doses,[16]; CATDS: 7.9638266315165504E-2,758 nM
same,potency estimated from few doses,[17]; CATDS: 5.73813509995778E-2,1770 nM
same,potency estimated from few doses,[18]; CATDS: 6.5260226509332095E-2,1210 nM
same,potency estimated from few doses,[19]; CATDS: 6.01599429552135E-2,1530 nM
same,potency estimated from few doses,[20]; CATDS: 8.2169743824678607E-2,710 nM
same,potency estimated from few doses,"[5]; compound concentrations: 100 nM and 1000 nM (sheet 'Samples'), CATDS: 7.0423696237644606E-2",1000 nM
same,potency estimated from few doses,[21],1590 nM
same,potency estimated from few doses,[22],1510 nM
same,potency estimated from few doses,"[3]; compound concentrations: 100 nM and 1000 nM (sheet 'Samples'), CATDS: 0.101348300005731",475 nM
same,potency estimated from few doses,[23]; CATDS: 0.17935532425018,196 nM
same,potency estimated from few doses,[24],518 nM
same,potency estimated from few doses,[25],961 nM
COc1cc2ncnc(Nc3cccc(Cl)c3F)c2cc1O[C@H]1CC[C@H]([C@@H]2NCCNC2=O)CC1 [BI00133844],potency estimated from few doses,[1]; CATDS: 0.60963151876595101,15.4 nM
same,potency estimated from few doses,[15]; CATDS: 0.101565778514596,403 nM
same,potency estimated from few doses,[16]; CATDS: 6.7925989209778895E-2,1060 nM
same,potency estimated from few doses,[17]; CATDS: 7.2128070641764394E-2,898 nM
same,potency estimated from few doses,[18]; CATDS: 6.7106289127757499E-2,1090 nM
same,potency estimated from few doses,[26],1800 nM
same,potency estimated from few doses,[19]; CATDS: 6.4850076698592204E-2,1200 nM
same,potency estimated from few doses,[20]; CATDS: 0.111344717085302,332 nM
same,potency estimated from few doses,[27],1600 nM
same,potency estimated from few doses,"[7]; compound concentrations: 100 nM and 1000 nM (sheet 'Samples'), CATDS: 5.8794914903048702E-2",1630 nM
same,potency estimated from few doses,"[10]; compound concentrations: 100 nM and 1000 nM (sheet 'Samples'), CATDS: 6.3284106262713205E-2",1290 nM
same,potency estimated from few doses,[28],1810 nM
same,potency estimated from few doses,[2]; CATDS: 0.20598352545457299,99 nM
Cn1cc(C2=C(c3c[nH]c4ccccc34)C(=O)NC2=O)c2ccccc21 [RO0317884-000],potency estimated from few doses,[18]; CATDS: 0.352465913660859,1650 nM
same,potency estimated from few doses,[29]; CATDS: 0.85995893919281496,146 nM
COc1cc2ncnc(Nc3ccc(F)c(Cl)c3)c2cc1O[C@H]1CC[C@H](N)CC1 [BIBW3133BS],potency estimated from few doses,[1]; CATDS: 0.31081219561231099,48.6 nM
same,potency estimated from few doses,[15]; CATDS: 8.4373240562764601E-2,670 nM
same,potency estimated from few doses,[20]; CATDS: 9.3319537671251104E-2,508 nM
same,potency estimated from few doses,"[5]; compound concentrations: 100 nM and 1000 nM (sheet 'Samples'), CATDS: 7.6130935509039099E-2",922 nM
same,potency estimated from few doses,"[10]; compound concentrations: 100 nM and 1000 nM (sheet 'Samples'), CATDS: 6.9663188807488702E-2",1270 nM
same,potency estimated from few doses,[30],273 nM
same,potency estimated from few doses,[29]; CATDS: 0.31843258690153697,46.8 nM
same,potency estimated from few doses,[31],660 nM
same,potency estimated from few doses,"[3]; compound concentrations: 100 nM and 1000 nM (sheet 'Samples'), CATDS: 8.6500761240037902E-2",624 nM
same,potency estimated from few doses,[23]; CATDS: 8.3491494498952795E-2,691 nM
